# Measured values as given in PubChem BioAssay (NCATS).
# Records with an inconclusive call do not appear. A number with no mark means an inactive call. Activity calls are given as the source filed them. Calls come from the whole dose curve.
# Target: Estrogen receptor (Homo sapiens) (UniProt P03372)
# Experiment: qHTS assay for small molecule agonists of estrogen receptor alpha signaling (AID 588514); note: nearly all actives have a fitted effect of over 70% in size
# Conditions: ER-alpha-UAS-bla HEK293, beta-lactamase ratio, 18 h, percent of full estradiol response, vehicle zero; series mostly up to 76.8 µM; activation: at the top concentration
# Text: NIH Chemical Genomics Center [NCGC]
# U.S. Environmental Protection Agency [EPA]
# National Institutes of Environmental Health Sciences [NIEHS]
# National Toxicology Program [NTP]
# Estrogen receptor alpha (ER-alpha) is an important member of nuclear hormone receptors. ER-alpha plays important role in breast cancer as well as in other women's health issues. The majority of breast cancers is estrogen receptor (ER) positive and depends on estrogen for growth. There is also growing concern for some of environmental chemicals which may contribute the increasing the incidence of breast cancer. Therefore, it is important to understand the effect of environmental chemicals in ER-alpha signaling pathway.
# NCGC Assay Protocol Summary
# Using a beta-lactamase reporter-gene under control of the ER response element, a cell-based assay [ER-alpha-UAS-bla GripTiteTM cell-Based Assay from Invitrogen] was used to measure ER-alpha signaling pathway in agonist mode. ER-alpha-UAS-bla-GripTite HEK 293 cells were used with assay medium containing 2% charcoal/dextran treated FBS, 0.1 mM NEAA and 1 mM sodium pyruvate. Cells were cultured in this assay medium overnight in the flasks before the assay. The assay was performed in clear bottom black Greiner 1536-well plates. 17-beta-estradiol was used as a positive control in the screen. Library compounds were measured for their ability to either stimulate the reporter gene activity. Compounds were screened in a titration series in 1536-well format. […] Data was normalized relative to 17-beta-estradiol control (20 nM, 100%), and DMSO only wells (basal, 0%). Concentration-response titration points for each compound were fitted to the Hill equation yielding concentrations of half-maximal stimulation (EC50) and maximal response (efficacy) values.
# qHTS protocol for ER-alpha beta-lactamase assay in agonist mode
# [Step] [Parameter] [Value] [Description]
# 1. Reagent; 6 uL; 5000 cells/well
# 2. Incubation; 37 C for 4 hrs
# 4. Controls (17-beta-estradiol); 23 nL
# - Dose response, start 1uM, 1:3 dilutions with duplicates
# - Two columns with 20 and 0.5 nM (final) concentration.
# 5. Incubation; 37 C for 18 hrs
# 6. Detection reagent; 1 uL of CCF4-dye
# 7. Incubation; RT for 2 hrs
# 8. Detection; Fluorescence; Envision plate reader or Acumen plate reader
# Estrogen receptor (Homo sapiens), sequence (P03372 whole entry, looked up): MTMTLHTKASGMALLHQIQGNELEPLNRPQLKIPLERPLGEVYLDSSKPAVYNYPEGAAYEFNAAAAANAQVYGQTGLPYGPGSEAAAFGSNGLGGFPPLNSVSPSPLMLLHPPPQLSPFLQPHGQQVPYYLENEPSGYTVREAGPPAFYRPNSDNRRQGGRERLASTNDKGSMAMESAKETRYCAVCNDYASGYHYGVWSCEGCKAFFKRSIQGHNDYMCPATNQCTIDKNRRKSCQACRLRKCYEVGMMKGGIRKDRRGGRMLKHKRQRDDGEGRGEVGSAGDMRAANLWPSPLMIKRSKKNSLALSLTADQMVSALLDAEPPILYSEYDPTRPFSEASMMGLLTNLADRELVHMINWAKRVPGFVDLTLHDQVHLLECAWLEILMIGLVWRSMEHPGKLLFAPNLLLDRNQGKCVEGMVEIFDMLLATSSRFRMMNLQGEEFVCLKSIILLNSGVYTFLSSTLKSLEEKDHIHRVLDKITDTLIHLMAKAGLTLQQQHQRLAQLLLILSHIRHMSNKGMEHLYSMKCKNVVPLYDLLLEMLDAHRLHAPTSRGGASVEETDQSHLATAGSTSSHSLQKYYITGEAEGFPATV
Compound,activation [%],outcome
N[C@@H](Cc1c[nH]c2ccc(O)cc12)C(=O)O,0.53,–
NCCS(=O)(=O)O,-7.1,–
Cn1c(=O)c2[nH]cnc2n(C)c1=O,-2.41,–
Nc1c2c(nc3ccccc13)CCCC2,0.533,–
NS(=O)(=O)c1cc2c(cc1Cl)NCNS2(=O)=O,–,inactive
Nc1ccn([C@H]2CC[C@@H](CO)O2)c(=O)n1,–,inactive
COc1ccc2[nH]cc(CCNC(C)=O)c2c1,–,inactive
COc1cc2c(c(OC)c1OC)-c1ccc(OC)c(=O)cc1[C@@H](NC(C)=O)CC2,–,inactive
CC(C)Cc1ccc(C(C)C(=O)O)cc1 (stereo unspecified),2.52,–
CN(C)CCOC(c1ccccc1)c1ccccc1,-1.01,–
Cc1cn([C@H]2C[C@H](N=[N+]=[N-])[C@@H](CO)O2)c(=O)[nH]c1=O,–,inactive
